Experimental data reported in PubChem BioAssay (NCI).
The panel holds about 83,000 compounds, 20% with a hit somewhere; the sample as a whole holds those more often.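 Interpretation: 100, growth as untreated; towards 0, rising growth inhibition; 0, no net growth; 0 to -100, cell death. Compounds scoring below 10 were considered active.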 Unmarked numbers belong to inactive results. Calls of active or inactive are those of the source.

Columns and labels:
Assay in all cases: NCI-60 one-dose screen, 48 h (100 = growth as untreated, 0 = no growth, -100 = all killed)
SK-MEL-2 melanoma = conditions: 10 µM unless noted
EKVX NSCLC = conditions: 10 µM unless noted
SN12C renal = conditions: 10 µM unless noted
UO-31 renal = conditions: 10 µM unless noted
TK-10 renal = conditions: 10 µM unless noted
ACHN renal = conditions: 10 µM unless noted
A498 renal = conditions: 10 µM unless noted
CCRF-CEM leukemia = conditions: 10 µM unless noted
MOLT-4 leukemia = conditions: 10 µM unless noted
CAKI-1 renal = conditions: 10 µM

SMILES	growth (SK-MEL-2 melanoma)	growth (EKVX NSCLC)	growth (SN12C renal)	growth (UO-31 renal)	growth (TK-10 renal)	growth (ACHN renal)	growth (A498 renal)	growth (CCRF-CEM leukemia)	growth (MOLT-4 leukemia)	growth (CAKI-1 renal)
CC1(C)Cc2c(Br)c(Br)c(Br)c(OCC(O)CN3CCN(c4ccccn4)CC3)c2O1 (configuration not stated)	77.1%	95.3%	106%	47.7%	66%	85.8%	96.2%	-14.3% (active)	52.9%	
N#CC(C#N)=C(C#N)c1c[nH]c2ccccc12	90.9%	73%	79%	63.9%	98.9%	73.4%	101%	65.5%	75.7%	
Oc1ccc(O)c(-[n+]2ccccc2)c1	101%	105%	98.1%	94%	100%	107%	108%	101%	91.9%	
C=C1C(=O)O[C@H]2[C@H]1CC/C(COC(=O)c1cccc3ccccc13)=C\CC[C@@]1(C)O[C@@H]21	-65.6% (active)	-81.9% (active)	-55.3% (active)	-100% (active)	-73.1% (active)	-100% (active)	82.2%	-19% (active)	-15.1% (active)	
CCc1cccc(-c2ccccc2)c1	116%	102%	99.5%	87.8%	106%	108%		8.01% (active)	88%	
CC(Cc1cccc(C(F)(F)F)c1)NCCOC(=O)c1ccccc1 (configuration not stated)	113%	84.6%	99.8%	85.4%	129%		107%	105%	96.1%	87.4%
O=C(c1cc(-c2ccc(Cl)cc2)nc2ccccc12)N1N=C(c2ccccc2)CC1c1cc(-c2ccccc2)nn1-c1ccccc1 (configuration not stated)	86.4%	81.1%	85.5%	70.4%	131%	73%	92.5%	65.1%	68.7%	
COc1ccc(-c2cc(-c3nnc(SC/C(=N\O)c4ccccc4)n3-c3ccccc3)c3ccccc3n2)cc1	95.2%	103%	105%	75.3%	123%	106%	109%	103%	98.4%	
Nc1n[nH]c2cccc(C#Cc3cccc(NC(=O)c4cccc(C(F)(F)F)c4)c3)c12	8.52% (active)	65.4%	40.7%	3.58% (active)	41%	28.6%	14.9%	28.8%	27.3%	
CCCCCCCCCCCC(=O)OCCNC(=O)C[n+]1ccccc1	97.7%	91.8%	102%	83%	101%	99.9%		98.1%		
NS(=O)(=O)c1ccc(-n2nc(-c3ccc(Cl)cc3)ccc2=O)cc1	86.1%	99.7%	109%	91.7%	123%	101%	102%	86.4%	96.4%	
C=C1c2c(Cl)ccc(O)c2C(O)=C2C(=O)[C@]3(O)C(O)=C(C(N)=O)C(=O)[C@@H](N(C)C)[C@@H]3[C@@H](O)[C@H]12	-10.9% (active)	36.4%	10.8%	4.78% (active)	7.64% (active)		-10% (active)	4.46% (active)	-11.5% (active)	3.62% (active)
Cc1cc[n+](CCCC[n+]2ccc(C)cc2)cc1	124%	97.2%	97.4%	96%	107%	104%	121%	91.7%	91.1%	
CCCCNc1cc(C(=O)O)cc(S(N)(=O)=O)c1Oc1ccccc1	106%	106%	97.1%	85.4%	104%		89.1%	105%	110%	89.3%
COc1cc(/C=C/C(=O)c2c(C)n([O-])c3cc(C)c(C)cc3[n+]2=O)cc(OC)c1OC	69.6%	79.2%	72.8%	14.2%	77%	69.2%	41.8%	38%	44.3%	
COC1OCC(OS(=O)(=O)c2ccc(C)cc2)C(OC(=O)c2ccccc2)C1OC(=O)c1ccccc1 (configuration not stated)	36.1%	53.4%	74.3%	48.3%	88%	54%	87.4%		48.9%	
COc1cc(NS(C)(=O)=O)ccc1Cc1c2ccccc2nc2ccccc12	104%	45.3%	-6.92% (active)	-5.05% (active)	23.9%		-8.76% (active)	3.42% (active)	4.35% (active)	-4.78% (active)
O=C1OC(=O)C2C3CC(c4ccccc43)C12 (configuration not stated)	125%	99.3%	113%	76.2%	123%	90.1%	110%	98.8%	104%	
CC(NCCC(c1ccccc1)c1ccccc1)c1ccccc1 (configuration not stated)	79%	44.1%	86.4%	32.6%	57.5%		63.8%	48%	17.8%	42.3%
COc1cc(C(=O)N2CCN(C(=O)c3cc(OC)c(OCc4ccccc4)cc3N)CC2)c(N)cc1OCc1ccccc1	102%	90.8%	111%	98.3%	131%	159%	132%		101%	
C[C@@H]1CC2C3C[C@H](F)C4=CC(=O)C=C[C@]4(C)[C@@]3(F)[C@@H](O)C[C@]2(C)[C@@]1(O)C(=O)CO (some centres not stated)	94.2%	64.9%	51.6%	71.6%	102%		123%	40%	76.8%	75.8%
C=C1C(=O)O[C@H]2[C@H]1CC/C(COC(=O)c1ccc(Br)cc1)=C\CC[C@@]1(C)O[C@@H]21	-24.5% (active)	-41.3% (active)	-22% (active)	-89.8% (active)	8.28% (active)	-93.4% (active)	100%	-17.5% (active)	-27.2% (active)	
Cc1ccc2c(c1)Nc1ccc(C)cc1C2(C)C	88.9%	87.8%	103%	91.3%	102%	112%	118%	92.8%	73.4%	
Cc1ccc2c(C3C(C#N)=C(N)Oc4cc5ccccc5cc43)cc(=O)oc2c1 (configuration not stated)	27.8%	40%	46.3%	47.3%	47.6%	50.6%	30.8%	13%	20.8%	
COC(=O)Nc1nc2ccc(Sc3ccccc3)cc2[nH]1	53%	57.1%	44.6%	34.6%	65.6%		13.9%	10.7%	14.6%	39.1%
OCCOCC(F)(F)F	119%	97.9%	116%	94.1%	116%	108%		-0.0215% (active)		
COc1ccccc1N1CCN(CCCOc2ccc(OCCCN3CCN(c4ccccc4OC)CC3)c(C(=O)c3cc(OC)c(OC)c(OC)c3)c2)CC1	97.2%	88.8%	110%	102%	123%	157%	122%		98.1%	
Nc1ccc(S(=O)(=O)Nc2cc(I)cc(I)c2)cc1	97.7%	124%	115%	99.7%	107%	120%	77.7%	-9.38% (active)	-69.4% (active)	
CC(=O)Nc1ccc(OC(=O)c2ccccc2O)cc1	147%	93.4%	102%	88.7%	128%		84.5%	95.9%	96.2%	91.3%
CCOc1ccc(Cc2nccc3cc(OCC)c(OCC)cc23)cc1OCC	80.4%	42%	58.9%	37.5%	68.6%		35.5%	58.7%	27.2%	48%
